From PubChem BioAssay (NCI)
About 79,000 compounds went through this panel and 15% of them were active in at least one assay; those are over-represented in the sample as a whole. The source made the active and inactive calls. No stated cut-off is given here; in the data, active means growth inhibition above about 70%; inactive means the rest.

Test: NCI Yeast Anticancer Drug Screen. Data for the wt2 strain (AID 169);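 further: 0% = growth of vehicle-treated yeast cultures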
Details: S. cerevisiae wt2 strain growth inhibition, hits give high values
Description: Growth inhibition of yeast strains with defined genetic alterations is measured as a screen for potential anti-cancer activity. Selected strains with alterations in DNA damage repair or cell cycle control were exposed to compounds and growth inhibition was measured relative to vehicle treated controls. The strain used in this assay is wt2

Measured: growth inhibition

O=[N+]([O-])c1ccc(-n2nc3ccc4c(no[n+]4[O-])c3[n+]2[O-])c([N+](=O)[O-])c1
inactive: at 1.2 µM -8% | at 3.7 µM -3% | at 11.0 µM -2% | at 33.0 µM 2% | at 100.0 µM 3%

C[CH2][Sn]1([CH2]C)[O]C2C(O)OC(CO)C(O)C2[O]1 (stereo not given)
active: at 100.0 µM 82%
inactive: at 1.2 µM -58% | at 3.7 µM -42% | at 11.0 µM -27% | at 33.0 µM 15%

O=c1oc2ccccc2c(O)c1C(c1ccc2ccccc2c1)c1c(O)c2ccccc2oc1=O
inactive: at 1.2 µM -25% | at 3.7 µM -21% | at 11.0 µM 38%
active: at 33.0 µM 97% | at 100.0 µM 94%

COc1cccc2c1C(=O)c1c(O)c3c(c(O)c1C2=O)C[C@@](O)(C(C)=O)C[C@@H]3OC1CC(N)C(OC2CC(O)C(O)C(C)O2)C(C)O1 (stereo not given in full)
inactive: at 1.2 µM -57% | at 3.7 µM -65% | at 11.0 µM -54% | at 33.0 µM -28% | at 100.0 µM 2%

Cc1ccc2c(c1)C1(C)c3cc(C)ccc3SP1S2 (stereo not given)
inactive: at 1.2 µM 13% | at 3.7 µM 1% | at 11.0 µM 18% | at 33.0 µM 36% | at 100.0 µM 50%

CC[C@@]1(O)C[C@H](OC2CC(N(C)C)C(O)C(C)O2)c2c(O)c3c(c(O)c2[C@H]1OC1CC(N(C)C)C(O)C(C)O1)C(=O)c1cccc(O)c1C3=O (stereo not given in full)
inactive: at 1.2 µM -21% | at 3.7 µM -24% | at 11.0 µM -44% | at 33.0 µM -4%
active: at 100.0 µM 94%

OCC(O)C(O)CO (stereo not given) (tested in a mixture with another compound)
inactive: at 1.2 µM -2% | at 3.7 µM 1% | at 11.0 µM 0% | at 33.0 µM -2% | at 100.0 µM 0%

COC(COC(=O)N1CCN(C=O)CC1)C1=C(N2CC2)C(=O)C(C)=C(N2CC2)C1=O (stereo not given)
inactive: at 1.2 µM -27% | at 3.7 µM -33% | at 11.0 µM -25% | at 33.0 µM -17% | at 100.0 µM -2%
